# Results from PubChem BioAssay (NCATS).
# Results filed as inconclusive are left out. Activity calls are given as the source filed them. Calls come from the whole dose curve; as a rule, active = well fitted cell-killing curve with a large enough effect; inconclusive = small, poorly fitted or top-dose-only effect; inactive = no such curve, though single readings can be large or run the other way.
# Test: qHTS of pediatric cancer cell lines to identify multiple opportunities for drug repurposing: Primary screen for SK-N-MC cells (AID 1347093);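 for activity change, negative = cytotoxic: plate controls were DMSO neutral control for no effect and bortezomib for full effect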
# Settings: SK-N-MC viability, CellTiter-Glo luminescence, 48 h; series mostly up to 46 µM; activity change, negative = cytotoxic: at the top concentration
# Outline: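 Metabolically active cells were quantified by ATP-dependent luminescence (CellTiter-Glo, 15 min at room temperature) following 48 h treatment. Cells had been plated at 500-1,000 per well and settled for 5 h beforehand.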
# Potency is the fitted concentration of half-maximal effect.
SMILES,"activity change, negative = cytotoxic",Potency
C[N+](C)(C)CCOC(=O)CCC(=O)OCC[N+](C)(C)C,3.63% (inactive),
C[C@]12C=CC(=O)C=C1CC[C@H]1[C@@H]3C[C@@H](O)[C@](O)(C(=O)CO)[C@@]3(C)C[C@H](O)[C@@]12F,-11.4% (inactive),
CC(=O)OCC1=C(C(=O)O)N2C(=O)[C@@H](NC(=O)Cc3cccs3)[C@H]2SC1,14.2% (inactive),
CC(C)NNC(=O)c1ccncc1,-6.55% (inactive),
CCN(CC)CCNC(=O)c1cc(S(C)(=O)=O)ccc1OC,-18.7% (inactive),
O=C(O)CN(CCOCCOCCN(CC(=O)O)CC(=O)O)CC(=O)O,0.435% [at 0.597 µM] (inactive),
Cc1cccc(C)c1NC(=O)C(C)N (stereo not given),-10.2% (inactive),
CSc1ccc(C(=O)c2[nH]c(=O)[nH]c2C)cc1,11.8% (inactive),
C[N+](C)(C)CCCCCCCCCC[N+](C)(C)C,1.55% (inactive),
Cc1nnc(SCC2=C(C(=O)O)N3C(=O)[C@@H](NC(=O)Cn4cnnn4)[C@H]3SC2)s1,4.31% (inactive),
NC(=O)N1c2ccccc2C=Cc2ccccc21,-0.138% (inactive),
CC(C(=O)O)c1ccc(CC2CCCC2=O)cc1 (stereo not given),-6.27% (inactive),
CCn1ccnc1CC1COc2ccccc2O1 (stereo not given),22.9% (inactive),
COc1ccc([C@@H]2Sc3ccccc3N(CCN(C)C)C(=O)[C@@H]2OC(C)=O)cc1,-10.1% (inactive),
c1cnc(N2CCN(Cc3ccc4c(c3)OCO4)CC2)nc1,-18.8% (inactive),
CN1CCN(CC(=O)N2c3ccccc3C(=O)Nc3cccnc32)CC1,-2.23% [at 4.84 µM] (inactive),
CN(C)CCOC(=O)COc1ccc(Cl)cc1,17.3% (inactive),
Cc1ccc(=O)n(-c2ccccc2)c1,-2.56% (inactive),

SMILES,"activity change, negative = cytotoxic",Potency
CN/C(=C\[N+](=O)[O-])NCCSCc1ccc(CN(C)C)o1,,1 nM (active)
CCCN(CCC)C(=O)C(CCC(=O)O)NC(=O)c1ccccc1 (stereo not given),-14.3% (inactive),
CCCOc1ccccc1-c1nc2n[nH]nc2c(=O)[nH]1,-7.46% (inactive),
O=C1CC2(CCCC2)CC(=O)N1CCCCN1CCN(c2ncccn2)CC1,3.46% (inactive),
NC(Cc1ccc(Cl)cc1)C(=O)O (stereo not given),-1.75% [at 0.597 µM] (inactive),
CC[N+](C)(C)c1cccc(O)c1,-13.4% (inactive),
CCc1c(C)[nH]c2c1C(=O)C(CN1CCOCC1)CC2 (stereo not given),-19.3% (inactive),
CC1=NS(=O)(=O)c2cc(Cl)ccc2N1,1.41% (inactive),
C[N+](C)(C)CCOC(N)=O,-21.8% (inactive),
c1ccc2c(c1)CCCC2C1=NCCN1 (stereo not given),-13.3% (inactive),
CN(C)C(=O)Oc1cccc([N+](C)(C)C)c1,6.66% (inactive),
CCN(CC)CC(=O)Nc1c(C)cccc1C,-13.2% (inactive),
COc1ccc(CN(CCN(C)C)c2ccccn2)cc1,-8.5% (inactive),
CCO/C([O-])=N/c1c[n+](N2CCOCC2)no1,-12.7% (inactive),
CN1C(=O)CC[C@H]1c1cccnc1,-4.05% (inactive),
Brc1c(NC2=NCCN2)ccc2nccnc12,-4.51% (inactive),
NC/C=C/C(=O)O,-1.59% (inactive),
